PubChem BioAssay (EPA / NIEHS)
“And” between values parts separate entries of the source, which are not always exact repeats. Identical values can stand only once. Inconclusive results are not listed. Where a structure was tested more than once in an assay, its records may differ in their call. The source made the active and inactive calls. Rule for the calls, unless noted: active = hit-call score of the fitted dose curve at least 0.9, where 1 is the maximum; inactive = score below 0.9.

Legend:
[1] = target: Paired box protein Pax-6 (Homo sapiens) (UniProt P26367); assay: ATG_Pax6_CIS: Attagene CIS-FACTORIAL HepG2 Assay for human Paired Box 6 (PAX6) (AID 2282956); details: HepG2 CIS-FACTORIAL PAX6 reporter transcription, RNA readout; actives raise or lower the signal
Summary of the method: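 Values derive from bidirectional curve fitting of reporter mRNA signal relative to DMSO. HepG2 cells bearing transfected cis-regulated MRTUs were exposed for 24 h; transcripts were read by RT-PCR and capillary electrophoresis.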

[2] = ATG_PXRE_CIS: Attagene CIS-FACTORIAL HepG2 Assay for human Pregnane X Receptor Element (PXRE) (AID 2282957); details: HepG2 Attagene CIS-FACTORIAL PXRE reporter, mRNA; actives raise or lower the signal
Summary of the method: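 Using HepG2 transfected with multiple reporter transcription units, endogenous factor-driven transcription was scored as reporter mRNA after 24 h exposure.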

[3] = ATG_PPRE_CIS: Attagene CIS-FACTORIAL HepG2 Assay for human Peroxisome Proliferator-activated Response Element (PPRE) (AID 2282958); details: HepG2 PPRE cis-element reporter, Attagene transcription factor profiling; actives raise or lower the signal
Summary of the method: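 Endogenous PPRE-driven transcription is measured in HepG2 cells carrying transfected multi-reporter constructs. Reporter transcripts are quantified by RT-PCR, HpaI digestion and capillary electrophoresis 24 h after dosing. DMSO baseline, bidirectional fit.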

[4] = ATG_RORE_CIS: Attagene CIS-FACTORIAL HepG2 Assay for human RAR-related Orphan Receptor Element (RORE) (AID 2282959); details: HepG2 Attagene cis-factorial RORE reporter, mRNA; actives raise or lower the signal
Summary of the method: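 RORE reporter transcripts reflecting endogenous factor activity were read after 24 h compound exposure of transfected HepG2 cells, using reverse transcription, PCR, fluorescent labelling and capillary electrophoresis sizing. Gain or loss fitted against DMSO.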

[5] = target: Transcription factor Sp1 (Homo sapiens) (UniProt P08047); assay: ATG_Sp1_CIS: Attagene CIS-FACTORIAL HepG2 Assay for human Specificity Protein 1 (Sp1) (AID 2282961); details: HepG2 Sp1 cis-reporter transcription, actives raise or lower the signal
Summary of the method: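 Read-out is reporter transcript level, measured by RT-PCR and fluorescent capillary electrophoresis after 24 h chemical treatment. System: transiently transfected HepG2 cells reporting endogenous transcription factor activity; gain or loss fitted against DMSO baseline.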

[6] = ATG_SREBP_CIS: Attagene CIS-FACTORIAL HepG2 Assay for human Sterol Regulatory Element Binding (SREBP) (AID 2282962); details: HepG2 Attagene cis-factorial SREBP reporter, mRNA; actives raise or lower the signal
Summary of the method: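 Values derive from bidirectional curve fitting with DMSO as baseline. The underlying measurement is reporter mRNA from cis-element-regulated units in transiently transfected HepG2, quantified by RT-PCR and capillary electrophoresis after 24 h exposure.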

[7] = target: Signal transducer and activator of transcription 3 (Homo sapiens) (UniProt P40763); assay: ATG_STAT3_CIS: Attagene CIS-FACTORIAL HepG2 Assay for human Signal Transducer and Activator of Transcription 3 (STAT3) (AID 2282963); details: HepG2, Attagene cis-factorial STAT3 reporter transcription; actives raise or lower the signal
Summary of the method: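 HepG2, MRTU-transfected, 24 h dosing. RNA → RT → PCR → FAM label → HpaI → CE. Bidirectional fit vs DMSO.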

[8] = ATG_TA_CIS: Attagene CIS-FACTORIAL HepG2 Assay for human TA Basal Promoter (AID 2282964); details: HepG2 Attagene CIS-factorial TA basal promoter reporter; actives raise or lower the signal
Summary of the method: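 Transient MRTU transfection of HepG2 preceded 24 h compound exposure. Reporter mRNA levels were then read by RT-PCR with capillary electrophoresis, and this background-control endpoint was fitted bidirectionally to DMSO.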

[9] = ATG_TCF_b_cat_CIS: Attagene CIS-FACTORIAL HepG2 Assay for human T-Cell-Factor with beta-catenin (TCF/b-cat) (AID 2282965); details: HepG2 TCF/beta-catenin cis-reporter transcription, actives raise or lower the signal
Summary of the method: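 In this cis-format system, transfected HepG2 cells report endogenous transcription factor activity. Readout after 24 h exposure is reporter transcript abundance from RT-PCR and capillary electrophoresis, analysed for gain or loss of signal versus DMSO.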

[10] = ATG_TAL_CIS: Attagene CIS-FACTORIAL HepG2 Assay for human TAL Basal Promoter (AID 2282966); details: HepG2 Attagene cis-factorial TAL promoter reporter; actives raise or lower the signal;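 note: background control endpoint measuring basal TAL promoter reporter mRNA not a specific factor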
Summary of the method: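 After 24 hours of chemical exposure, transfected HepG2 cells yielded RNA that was converted to 6-FAM-labelled, HpaI-digested reporter fragments for capillary electrophoresis. Values derive from bidirectional fitting against DMSO controls.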

[11] = ATG_TGFb_CIS: Attagene CIS-FACTORIAL HepG2 Assay for human Transforming Growth Factor (TGF) (AID 2282967); details: HepG2 Attagene CIS TGFb reporter, mRNA transcription; actives raise or lower the signal
Summary of the method: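 After a 24-hour incubation with compound, transfected HepG2 cells were lysed for RNA; reporter cDNA was amplified, fluorescently end-labeled and separated by CE. DMSO served as baseline for bidirectional fits.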

[12] = ATG_VDRE_CIS: Attagene CIS-FACTORIAL HepG2 Assay for human Vitamin D Receptor Element (VDRE) (AID 2282968); details: HepG2 VDRE cis-reporter transcription, actives raise or lower the signal
Summary of the method: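 Steps: transfect HepG2 with multiple reporter transcription units; dose chemicals 24 h; isolate RNA; RT-PCR; label with 6-FAM primer extension; HpaI digest; capillary electrophoresis. Curves fitted both directions against DMSO.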

[13] = target: Nuclear receptor subfamily 1 group I member 3 (Homo sapiens) (UniProt Q14994); assay: ATG_CAR_TRANS: Attagene TRANS-FACTORIAL HepG2 Assay for human Constitutive Androstane Receptor (CAR) (AID 2282969; active = hit-call score of the fitted dose curve at least 0.9, where 1 is the maximum;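 note: activators raise reporter mRNA above DMSO so AC50 marks induction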); details: HepG2 Attagene TRANS-FACTORIAL CAR reporter
Summary of the method: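 Steps: transient transfection of HepG2 with multiple GAL4-UAS reporter units; 24 h compound incubation; RNA isolation, RT-PCR, 6-FAM primer extension, HpaI digest; capillary electrophoresis. Gain-of-signal relative to DMSO negative control.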

[14] = target: Estrogen receptor (Homo sapiens) (UniProt P03372); assay: ATG_ERa_TRANS: Attagene TRANS-FACTORIAL HepG2 Assay for human Estrogen Receptor alpha (ERa) (AID 2282970; active = hit-call score of the fitted dose curve at least 0.9, where 1 is the maximum); details: HepG2 Attagene TRANS ERa GAL4 reporter, mRNA
Summary of the method: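 Liver-derived HepG2 cells expressing chimeric nuclear receptor-Gal4 proteins from transient transfection were exposed for 24 hours. Gain of reporter mRNA signal versus DMSO, read by capillary electrophoresis of FAM-labelled PCR products, was recorded.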

[15] = target: X-box-binding protein 1 (Homo sapiens) (UniProt P17861); assay: ATG_Xbp1_CIS: Attagene CIS-FACTORIAL HepG2 Assay for human X-box Binding Protein 1 (XBP1) (AID 2282972); details: HepG2 XBP1 cis-element reporter, Attagene multiplex; actives raise or lower the signal
Summary of the method: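 Human hepatoma HepG2, cis-element reporter system, 24 h treatment; mRNA quantified by RT-PCR/CE fluorescence; fit relative to DMSO.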

[16] = ATG_M_19_TRANS: Attagene TRANS-FACTORIAL HepG2 Assay for M19 Transcription Factor (Internal Marker) (AID 2282974; active = hit-call score of the fitted dose curve at least 0.9, where 1 is the maximum); details: HepG2 Attagene TRANS-FACTORIAL M19 internal marker reporter
Summary of the method: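 Background-control readout: after 24 h chemical exposure of transfected HepG2 carrying GAL4-driven reporter units, RNA was reverse-transcribed, amplified, fluorescently labeled and sized by capillary electrophoresis; gain-of-signal fit against DMSO.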

[17] = ATG_Sox_CIS: Attagene CIS-FACTORIAL HepG2 Assay for human SRY-box transcription factor (SOX) (AID 2282960); details: HepG2 Attagene cis-factorial SOX reporter, mRNA; actives raise or lower the signal
Summary of the method: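 Reporter transcripts, measured by RT-PCR and capillary electrophoresis of labelled fragments, report endogenous SOX transcription factor activity. Transiently transfected human HepG2 cells receive chemical for 24 h; changes in either direction are fitted relative to DMSO.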

[18] = target: Steroid hormone receptor ERR1 (Homo sapiens) (UniProt P11474); assay: ATG_ERRa_TRANS: Attagene TRANS-FACTORIAL HepG2 Assay for human Estrogen-Related Receptor alpha (ERRa) (AID 2282971; active = hit-call score of the fitted dose curve at least 0.9, where 1 is the maximum); details: HepG2 Attagene TRANS reporter, ERRa transactivation
Summary of the method: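 Reporter transcript induction was quantified by RT-PCR and capillary electrophoresis of FAM-labelled, HpaI-cut products after 24 h treatment of HepG2 cells carrying transiently transfected GAL4-UAS reporter units and an exogenous ERRa-Gal4 fusion; activity scored as increase over DMSO.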

[19] = ATG_GAL4_TRANS: Attagene TRANS-FACTORIAL HepG2 Assay for GAL4 (Internal Marker) (AID 2282976; active = hit-call score of the fitted dose curve at least 0.9, where 1 is the maximum); details: HepG2 Attagene TRANS GAL4 internal marker reporter
Summary of the method: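 First, HepG2 cells were transfected with reporter units under GAL4-UAS control. Next, they were treated with chemical for 24 h. Finally, RNA was reverse-transcribed, PCR-amplified, FAM-labelled and resolved by capillary electrophoresis, with induction scored against DMSO.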

Measured: AC50

Sequence of Estrogen receptor (Homo sapiens) (P03372 whole entry, looked up, the tested form may be a part): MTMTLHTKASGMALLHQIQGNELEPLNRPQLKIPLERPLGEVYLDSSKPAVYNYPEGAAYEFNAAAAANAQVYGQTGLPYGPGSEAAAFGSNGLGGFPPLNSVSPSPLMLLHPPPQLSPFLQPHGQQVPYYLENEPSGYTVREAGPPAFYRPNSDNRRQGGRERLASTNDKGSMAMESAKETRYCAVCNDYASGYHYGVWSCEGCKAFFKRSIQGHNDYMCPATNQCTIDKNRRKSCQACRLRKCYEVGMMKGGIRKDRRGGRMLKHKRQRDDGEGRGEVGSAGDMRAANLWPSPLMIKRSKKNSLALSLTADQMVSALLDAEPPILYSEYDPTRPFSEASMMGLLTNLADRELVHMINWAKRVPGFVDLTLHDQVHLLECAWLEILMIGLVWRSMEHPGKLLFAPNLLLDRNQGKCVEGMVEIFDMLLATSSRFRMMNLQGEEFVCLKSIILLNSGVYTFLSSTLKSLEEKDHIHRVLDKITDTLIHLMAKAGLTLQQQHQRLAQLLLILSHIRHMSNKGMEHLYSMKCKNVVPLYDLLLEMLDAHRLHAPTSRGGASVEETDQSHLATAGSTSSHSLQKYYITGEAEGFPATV
Sequence of Signal transducer and activator of transcription 3 (Homo sapiens) (P40763 whole entry, looked up): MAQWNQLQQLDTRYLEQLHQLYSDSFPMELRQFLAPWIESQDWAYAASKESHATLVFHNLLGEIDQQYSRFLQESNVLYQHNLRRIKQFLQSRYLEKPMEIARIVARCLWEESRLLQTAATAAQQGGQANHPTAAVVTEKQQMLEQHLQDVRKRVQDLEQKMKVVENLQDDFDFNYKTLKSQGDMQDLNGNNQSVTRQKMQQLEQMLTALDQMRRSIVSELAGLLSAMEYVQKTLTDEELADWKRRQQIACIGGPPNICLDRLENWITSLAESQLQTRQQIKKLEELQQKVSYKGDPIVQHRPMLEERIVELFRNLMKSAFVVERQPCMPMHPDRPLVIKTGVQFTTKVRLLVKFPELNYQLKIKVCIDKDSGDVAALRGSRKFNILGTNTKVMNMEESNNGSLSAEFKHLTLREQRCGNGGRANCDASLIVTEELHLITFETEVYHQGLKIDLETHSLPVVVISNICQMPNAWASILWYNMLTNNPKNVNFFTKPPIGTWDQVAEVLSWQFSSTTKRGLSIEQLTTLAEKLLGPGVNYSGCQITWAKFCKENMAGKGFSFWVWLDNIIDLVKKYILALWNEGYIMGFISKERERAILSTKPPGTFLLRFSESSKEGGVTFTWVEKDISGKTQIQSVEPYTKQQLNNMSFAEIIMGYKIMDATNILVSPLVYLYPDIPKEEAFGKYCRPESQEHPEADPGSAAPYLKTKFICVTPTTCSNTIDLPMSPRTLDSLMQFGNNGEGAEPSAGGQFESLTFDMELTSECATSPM
Sequence of Paired box protein Pax-6 (Homo sapiens) (P26367 whole entry, looked up): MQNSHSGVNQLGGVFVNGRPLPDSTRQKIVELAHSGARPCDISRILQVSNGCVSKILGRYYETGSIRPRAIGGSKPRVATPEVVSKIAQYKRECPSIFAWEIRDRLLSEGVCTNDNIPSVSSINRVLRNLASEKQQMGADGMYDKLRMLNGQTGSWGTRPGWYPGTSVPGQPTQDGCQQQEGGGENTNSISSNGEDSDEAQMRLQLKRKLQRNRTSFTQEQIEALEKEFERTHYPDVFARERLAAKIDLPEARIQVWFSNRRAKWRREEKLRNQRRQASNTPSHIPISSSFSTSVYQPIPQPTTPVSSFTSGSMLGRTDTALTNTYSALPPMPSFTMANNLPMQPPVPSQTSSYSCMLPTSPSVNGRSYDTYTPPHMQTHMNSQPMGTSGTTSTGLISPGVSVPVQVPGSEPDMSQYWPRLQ
Sequence of X-box-binding protein 1 (Homo sapiens) (P17861 whole entry, looked up): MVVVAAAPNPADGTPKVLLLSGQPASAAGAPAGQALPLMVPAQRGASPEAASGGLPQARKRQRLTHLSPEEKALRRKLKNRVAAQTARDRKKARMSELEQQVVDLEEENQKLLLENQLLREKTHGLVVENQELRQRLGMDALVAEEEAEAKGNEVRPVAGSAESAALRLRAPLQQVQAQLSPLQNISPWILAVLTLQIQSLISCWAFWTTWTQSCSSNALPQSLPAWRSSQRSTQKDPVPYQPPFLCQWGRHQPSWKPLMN
Sequence of Transcription factor Sp1 (Homo sapiens) (P08047 whole entry, looked up): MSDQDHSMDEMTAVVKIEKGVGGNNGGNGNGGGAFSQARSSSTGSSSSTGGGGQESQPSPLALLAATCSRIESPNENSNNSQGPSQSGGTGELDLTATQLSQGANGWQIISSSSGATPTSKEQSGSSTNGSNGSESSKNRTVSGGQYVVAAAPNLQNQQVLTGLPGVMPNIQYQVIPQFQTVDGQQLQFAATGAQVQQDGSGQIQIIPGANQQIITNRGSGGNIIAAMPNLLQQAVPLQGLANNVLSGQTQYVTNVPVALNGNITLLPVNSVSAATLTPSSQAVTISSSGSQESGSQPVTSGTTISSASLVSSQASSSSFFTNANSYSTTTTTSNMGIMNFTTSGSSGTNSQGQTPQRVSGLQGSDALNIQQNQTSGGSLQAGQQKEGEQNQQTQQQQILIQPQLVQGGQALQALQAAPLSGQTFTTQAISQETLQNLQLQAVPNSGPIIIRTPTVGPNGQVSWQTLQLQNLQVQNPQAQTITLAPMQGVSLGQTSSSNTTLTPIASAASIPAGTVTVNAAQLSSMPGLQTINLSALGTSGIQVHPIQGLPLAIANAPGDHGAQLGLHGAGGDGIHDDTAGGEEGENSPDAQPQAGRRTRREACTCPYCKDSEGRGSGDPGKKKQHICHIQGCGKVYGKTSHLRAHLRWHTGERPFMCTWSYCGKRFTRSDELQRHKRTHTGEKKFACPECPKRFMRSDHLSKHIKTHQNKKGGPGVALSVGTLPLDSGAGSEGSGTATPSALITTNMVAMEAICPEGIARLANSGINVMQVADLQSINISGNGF
Sequence of Steroid hormone receptor ERR1 (Homo sapiens) (P11474 whole entry, looked up, the tested form may be a part): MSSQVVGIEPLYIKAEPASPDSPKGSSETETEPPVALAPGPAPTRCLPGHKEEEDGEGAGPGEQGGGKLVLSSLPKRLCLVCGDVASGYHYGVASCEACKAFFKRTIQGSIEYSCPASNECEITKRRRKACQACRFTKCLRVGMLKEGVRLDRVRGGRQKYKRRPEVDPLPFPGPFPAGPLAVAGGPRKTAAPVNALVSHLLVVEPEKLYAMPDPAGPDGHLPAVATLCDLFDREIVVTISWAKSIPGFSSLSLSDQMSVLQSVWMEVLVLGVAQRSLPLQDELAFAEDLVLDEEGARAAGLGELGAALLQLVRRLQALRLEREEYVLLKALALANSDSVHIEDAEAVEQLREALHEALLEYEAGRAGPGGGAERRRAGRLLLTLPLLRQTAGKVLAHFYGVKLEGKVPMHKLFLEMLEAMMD
Sequence of Nuclear receptor subfamily 1 group I member 3 (Homo sapiens) (Q14994 whole entry, looked up, the tested form may be a part): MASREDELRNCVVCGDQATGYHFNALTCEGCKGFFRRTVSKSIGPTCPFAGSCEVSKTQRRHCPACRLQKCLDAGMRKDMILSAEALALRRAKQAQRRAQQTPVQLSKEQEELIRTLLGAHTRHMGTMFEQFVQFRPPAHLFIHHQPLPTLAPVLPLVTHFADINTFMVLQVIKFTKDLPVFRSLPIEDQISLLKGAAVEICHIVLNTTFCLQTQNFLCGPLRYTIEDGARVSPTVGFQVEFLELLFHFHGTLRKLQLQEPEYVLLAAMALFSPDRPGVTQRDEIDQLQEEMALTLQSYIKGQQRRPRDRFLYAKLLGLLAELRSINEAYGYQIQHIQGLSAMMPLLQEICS

CN(C)Cc1ccccc1O
active: [8] 165 µM
not listed: [17] | [18] | [19]
inactive: all other assays above

O=C(O)C=C(C(F)(F)F)C(F)(F)F
not listed: [5] | [16]
inactive: all other assays above

FC(F)(I)C(F)(F)C(F)(F)C(F)(F)I
active: [14] 0.299 µM
not listed: [5] | [18]
inactive: all other assays above

O=S(=O)(O)c1ccc2ccccc2c1
active: [2] 11.2 µM and 91 µM | [12] 29.3 µM
inactive: [1] | [3] | [17] | [5] | [6] | [7] | [8] | [9] | [10] | [11] | [12] | [14] | [15] | [16] | [19]

OCC(F)(F)C(F)(F)C(F)(F)C(F)F
not listed: [5] | [13]
inactive: all other assays above

O=C(C=Cc1ccccc1)OCC=Cc1ccccc1
active: [2] 15.9 µM | [14] 18 µM
not listed: [18]
inactive: all other assays above

CCCCCCCCC(F)(F)C(F)(F)C(F)(F)C(F)(F)C(F)(F)C(F)(F)F
inactive: all assays above

FC(F)(F)C(F)(F)C(F)(F)C(F)(F)C(F)(F)C(F)(F)C(F)(F)Br
inactive: all assays above
